# Data: PubChem BioAssay AID624396 (The Scripps Research Institute Molecular Screening Center, 2012)
# Activity calls are given as the source filed them.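 The calls were made as follows: active = over 15% of cells apoptotic at 25 µM, or half-maximal dose of 10 µM or lower; inactive = the rest.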
# System: MCL1 1780
# Assay: apoptosis induction in cancer cell lines, late-stage follow-up, mechanism study for MCL1-BIM inhibitor project, imaging, DAPI staining, cell line panel, probe (AID 624396)
# Details: DAPI nuclear morphology, at 25 µM, hits give high values
compound,measurement,value
CCN1CCN(C(c2ccc(C(F)(F)F)cc2)c2ccc3cccnc3c2O)CC1 (stereo unspecified),apoptosis,99% (active)
